Consider 12 molecules from PubChem BioAssay (NCI).

The panel holds about 83,000 compounds, 20% with a hit somewhere; the sample as a whole holds those more often.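 Compound tested at a single concentration for 48 hours in 96-well plates; a percent growth value below 10 was scored as active.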 Values without a mark were called inactive. The source made the active and inactive calls.

Holding throughout (experiment): NCI-60 one-dose screen, 48 h (100 = growth as untreated, 0 = no growth, -100 = all killed)
Settings in all cases: 10 µM unless noted

Assay [1] deals with DU-145 prostate.
Assay [2] relates to K-562 leukemia.
Assay [3] has as its system MALME-3M melanoma.
Assay [4] has as its system MDA-MB-231 breast.
The test system of assay [5] is RXF 393 renal.
Assay [6] concerns SF-268 CNS.
Assay [7] concerns SF-295 CNS.
Assay [8] relates to SF-539 CNS.
Assay [9] deals with UACC-257 melanoma.
Assay [10] concerns M14 melanoma.

On to `Cc1occc1-c1n[nH]c(=S)n1N1C(=O)CSC1=S`, for which the growth in assay [1] was 108%; in assay [2] it was 103%; in [3], 98%; in assay [4], 101%; in assay [5] it was 112%; in assay [6] it was 97%. Besides, the growth in assay [7] was 101%; in assay [8], 98.5%; in [9], 109%; in assay [10], 102%.
As to `CC(=O)C(C)Cc1cc2c(cc1C)C(C)(C)CCC2(C)C` (stereo not given), the growth in [1] is 107%; in assay [2], 105%; in assay [3] it was 99%; in assay [4] it was 109%; in [5], 104%; in assay [6] it was 100%. For the same molecule, the growth in assay [7] is 102%; in assay [8], 102%; in assay [9], 79.1%; in assay [10], 88.1%.
For the molecule `O=C1/C(=C2/C=Nc3ccccc32)N(O)c2ccccc21`, the growth in assay [1] is 73.7%; in assay [2] it was 19.6%; in assay [3], 56.3%; in assay [4] it was 64.9%; in assay [5], 92.2%; in assay [6], 76%. The growth in assay [7] is 71%; in assay [8] it was 104%; in assay [9] it was 45%; in [10] it was 87.4%.
Take `COc1cccc(-c2nn(-c3ccccc3)cc2-c2ccnc(NCCNC(=O)c3ccccc3)c2)c1`: the growth in [1] was 74.5%; in assay [2], 38.2%; in assay [3], 95.7%; in assay [4], 55.3%; in assay [5] it was 79.9%; in assay [6], 78.3%. In addition, the growth in assay [7] was 62.1%; in [8], 96.9%; in assay [9], 49.7%; in assay [10], 55.3%.
On to `O=C1Nc2ccccc2/C1=C/c1cn(C(=O)c2ccc(Cl)cc2)c2ccccc12`, for which the growth was 118% in [1]; 85.7% in assay [2]; 118% in assay [3]; 77.7% in assay [4]; 130% in assay [5]; 99.9% in [6]. Moreover, the growth in assay [7] was 114%; in assay [8], 99.4%; in [9], 99.7%; in assay [10], 102%.
`C[C@H]1[C@H]2[C@H]3CC[C@@H]4[C@@]5(C)C/C(=C/c6ccco6)C(=O)C(C)(C)[C@@H]5CC[C@@]4(C)[C@]3(C)CC[C@]23CO[C@]1(C)[C@@H](C(=O)/C=C\c1ccco1)C3`: the growth in assay [1] is 111%; in assay [2], 93.4%; in [3] it was 23.5%; in assay [4] it was 94.9%; in [5] it was 98.4%; in assay [6] it was 97.3%. The growth in assay [7] was 107%; in [8], 93.8%; in assay [9] it was 31.5%; in assay [10], 60.5%.
Consider `O=C1CCc2c(sc3[nH]c(=S)n(-c4ccc(OC(F)(F)F)cc4)c(=O)c23)C1`, for which the growth was 81.2% in [1]; 18% in [2]; 68% in assay [3]; 61.4% in assay [4]; 37.3% in [5]; 25.6% in assay [6]. The growth in [7] was 17.2%; in assay [8] it was 19%; in assay [9], 85.9%; in assay [10], 59.6%.
Take `COc1ccc2cc(-c3cc(OC)c(OC)c(OC)c3)c(=O)oc2c1`: the growth in [1] is 101%; in assay [2], 27.7%; in assay [3], 65.1%; in assay [4], 60.8%; in assay [5], 84.9%; in assay [6], 89.7%. Moreover, the growth in assay [7] was 71.4%; in assay [8] it was 80.2%; in assay [9], 54.9%; in assay [10], 38.6%.
For the molecule `O=C(O)CN1C(=O)CCC1=O`, the growth is 109% in assay [1]; 111% in [2]; 104% in assay [3]; 90.7% in assay [4]; 111% in assay [5]; 99.8% in [6]. Moreover, the growth was 99.1% in assay [7], 99% in assay [8], 104% in [9] and 111% in assay [10].
Regarding `Cc1ccc(Nc2nc(N)nc(CSCC(=O)NN)n2)cc1`, the growth was 103% in assay [1]; 96.6% in [2]; 111% in assay [3]; 98.9% in [4]; 103% in assay [5]; 97.9% in assay [6]. Besides, the growth in assay [7] is 99.3%; in [8], 95.1%; in assay [9], 108%; in assay [10], 114%.
Turning to `COc1cccc(-c2nn(-c3ccccc3)cc2-c2ccnc(NCCNC(=O)Nc3ccc(Cl)c(Cl)c3)c2)c1`, the growth is 2.24% (active) in [1]; 2.28% (active) in assay [2]; 25.3% in [3]; -22.9% (active) in assay [4]; -9.27% (active) in assay [5]; 9.11% (active) in [6]. The growth in [7] was 2.94% (active); in assay [8], -0.925% (active); in assay [9], 16%; in assay [10], -36.8% (active).
In the case of `NC(=S)N/N=C/Cc1ccccc1`, the growth in assay [1] is 110%; in assay [2] it was 88.4%; in assay [3], 119%; in assay [4], 101%; in assay [5] it was 103%; in assay [6] it was 105%. Also, the growth in assay [7] is 97.7%; in assay [8] it was 109%; in assay [9], 59.7%; in assay [10] it was 104%.
